# Records with an inconclusive call do not appear. A call without a number means that no potency is given here. Calls of active or inactive are those of the source. Calls follow the shape of the dose curve; as a rule, active = well fitted curve in the direction sought with a large enough effect; inconclusive = small, poorly fitted or top-dose-only effect, or another doubt; inactive = no such curve, though single readings can be large; an effect the other way counts as inactive or inconclusive.
# Key:
# [1] = molecular target: Phospholipid hydroperoxide glutathione peroxidase GPX4 (Homo sapiens) (UniProt P36969); experiment: Primary qHTS Assay for Inhibitors of Recombinant Selenoprotein Glutathione Peroxidase 4 (GPX4) (AID 1845192); also: nearly all actives have a fitted effect of over 65% in size
# Chain of Phospholipid hydroperoxide glutathione peroxidase GPX4 (Homo sapiens) (P36969 whole entry, looked up): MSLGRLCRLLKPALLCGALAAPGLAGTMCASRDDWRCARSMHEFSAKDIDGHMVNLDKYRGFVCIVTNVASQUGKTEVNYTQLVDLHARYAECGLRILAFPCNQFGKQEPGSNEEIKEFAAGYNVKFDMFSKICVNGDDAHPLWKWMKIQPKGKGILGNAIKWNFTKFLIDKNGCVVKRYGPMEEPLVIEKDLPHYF
# Outline: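 NADPH consumption followed by fluorescence at 340/450 nm, t=0 and after 15 min at room temperature. Reaction started with cumene hydroperoxide (0.5 mM final) after 30 min compound–GPX4 preincubation; final 200 nM GPX4, 100 nM GR, 1 mM GSH, 0.5 mM NADPH.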
# [2] = molecular target: Luciferin 4-monooxygenase (Photinus pyralis) (UniProt P08659); experiment: Primary firefly luciferase (FLuc) qHTS assay for identification of artifact compounds. (AID 1845220); also: nearly all actives have a fitted effect of over 60% in size; also: potency is read from the fitted curve at half-maximal effect
# Outline: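 Cell-free, 1536-well qHTS. Buffer pH 7.6 with 0.01% Tween-20 and 0.05% BSA; 10 uM D-luciferin, 10 uM ATP; 10 nM P. pyralis luciferase; luminescence after 5 min.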
# [3] = Primary fluorescence-based thiol-reactive (MSTI) qHTS assay for identification of artifact compounds. (AID 1845221);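 also: series mostly up to about 54 µM; thiol-reactive compounds lower the probe fluorescence signal; nearly all actives have a fitted effect of over 65% in size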
# Outline: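 First, 4 uM MSTI in 2% DMSO/PBS pH 7.4 was dispensed; next, compounds were added; then plates sat 1 h at room temperature without light. Finally, emission at 598 nm was recorded.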
# [4] = system: Nanoluciferase (engineered Oplophorus gracilirostris luciferase); experiment: Primary Nanoluciferase (NLuc) qHTS assay for identification of artifact compounds. (AID 1845222); also: potency is read from the fitted curve at half-maximal effect
# Outline: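 Compounds are pinned into diluted (1:55) conditioned medium of NLuc-expressing S16 cells and held 15 min at room temperature protected from light. Nano-Glo substrate follows, and luminescence is read 5 min later.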
# [5] = Primary redox qHTS assay for identification of artifact compounds. (AID 1845223)
# Outline: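 Redox-cycling detection via DTT (250 uM final) oxidation coupled to Amplex Red (25 uM)/HRP (250 mU/mL) in HBSS. 15 min preincubation plus 30 min after DTT, room temperature. Ex/Em 525/598 nm; 4-parameter Hill fit against DMSO and 10 uM DA3003.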
# [6] = molecular target: Glutathione peroxidase 1 (Homo sapiens) (UniProt P07203); experiment: Primary qHTS Assay for Inhibitors of Recombinant Selenoprotein Glutathione Peroxidase 1 (GPX1) (AID 1845191); also: nearly all actives have a fitted effect of over 65% in size
# Chain of Glutathione peroxidase 1 (Homo sapiens) (P07203 whole entry, looked up): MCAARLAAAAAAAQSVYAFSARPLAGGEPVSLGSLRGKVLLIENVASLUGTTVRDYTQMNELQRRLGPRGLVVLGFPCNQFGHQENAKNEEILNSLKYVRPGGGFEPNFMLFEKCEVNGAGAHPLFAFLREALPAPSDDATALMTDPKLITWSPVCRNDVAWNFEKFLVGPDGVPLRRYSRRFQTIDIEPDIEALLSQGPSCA
# Outline: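 NADPH consumption tracked by fluorescence at 340/450 nm between t=0 and t=15 min, room temperature. Final mix: 10 nM GPX1, 100 nM glutathione reductase, 1 mM GSH, 0.5 mM NADPH, 0.5 mM cumene hydroperoxide, 0.01% BSA; 30 min compound–enzyme preincubation.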
Structure (SMILES),Potency [1],Potency [2],Potency [3],Potency [4],outcome [5],Potency [6]
CN(C)C1CCN(C(=O)c2ccc(NC(=O)Nc3nc(N4CCOCC4)nc(N4CCOCC4)n3)cc2)CC1,inactive,inactive,inactive,inactive,inactive,–
CC(C)(C)OC(=O)N[C@H]1CCCCCC=C[C@@H]2C[C@@]2(C(=O)NS(=O)(=O)C2CC2)NC(=O)[C@@H]2C[C@@H](OC(=O)N3Cc4cccc(F)c4C3)CN2C1=O,–,inactive,inactive,inactive,–,–
CC(C)[C@H](CO)Nc1nc(Nc2ccc(C(=O)O)c(Cl)c2)c2ncn(C(C)C)c2n1,inactive,inactive,–,inactive,inactive,inactive
CNC(=O)c1ccc2cc(C3(O)CCn4cncc43)ccc2c1 (stereo not drawn),inactive,inactive,inactive,–,inactive,inactive
CCn1c(C(=O)N(C2CC2)C2CC2)cc2c3c(ncn3C)c(Nc3cc(C)n(C)n3)nc21,inactive,inactive,–,–,inactive,inactive
O=C(Nc1cccc(Br)c1)c1cccc(S(=O)(=O)N2CCCCCC2)c1,inactive,inactive,inactive,–,inactive,inactive
CC(C)(C)NC(=O)Nc1cccc(Nc2ncc(F)c(NC(C)(C)CO)n2)c1,inactive,inactive,inactive,–,inactive,inactive
O=C(O)c1cc(-c2ccccc2)nc2ccccc12,inactive,–,inactive,inactive,inactive,inactive
O=C(O)c1cc(O)c2c(c1)C(=O)c1cccc(O)c1C2=O,inactive,–,–,–,–,–
O=C(NCc1ccccc1)c1csc(Nc2ccncn2)n1,inactive,inactive,inactive,–,inactive,inactive
CO[C@H]1C=CO[C@@]2(C)Oc3c(C)c(O)c4c(O)c(c5c(c4c3C2=O)NC2(CCN(CC(C)C)CC2)N=5)=NC(=O)C(C)=CC=C[C@H](C)[C@H](O)[C@@H](C)[C@@H](O)[C@@H](C)[C@H](OC(C)=O)[C@H]1C,inactive,inactive,–,inactive,inactive,–
Cc1c(NC(=O)c2ccc(C(C)(C)C)cc2)cccc1-c1cn(C)c(=O)c(Nc2ccc(C(=O)N3CCOCC3)cc2)n1,inactive,5.88 µM (active),–,–,inactive,inactive
COc1ccc(C2Sc3ccccc3N(CCN(C)C)C(=O)C2OC(C)=O)cc1 (stereo not drawn),inactive,inactive,inactive,inactive,inactive,–
COc1cc(Nc2ncc(F)c(Nc3ccc4c(n3)NC(=O)C(C)(C)O4)n2)cc(OC)c1OC,inactive,inactive,–,inactive,inactive,inactive
NC(=O)c1cccc(-c2cc(Nc3ccc(OC(F)(F)F)cc3)ncn2)c1,inactive,inactive,inactive,–,inactive,inactive
CS(=O)(=O)N(Cc1ccco1)CC(O)Cn1c2ccccc2c2ccccc21 (stereo not drawn),inactive,inactive,inactive,–,inactive,inactive

Structure (SMILES),Potency [1],Potency [2],Potency [3],Potency [4],outcome [5],Potency [6]
NS(=O)(=O)c1ccc(NC2=CC(=O)c3ccccc3C2=O)cc1,inactive,–,–,–,–,–
CN[C@@H](C)C(=O)N[C@H]1CN(C(=O)CC(C)C)CC[C@H]2CC[C@@H](C(=O)NC(c3ccccc3)c3ccccc3)N2C1=O,inactive,inactive,inactive,–,inactive,inactive
O=C(CCN1CCN(C(=O)OCc2cc(Cl)cc(Cl)c2)CC1)c1ccc2[nH]c(=O)oc2c1,inactive,inactive,inactive,–,inactive,inactive
O=C(NC1CCOCC1)c1ccc(-c2cc(-c3cn[nH]c3-c3ccccn3)ccn2)cc1,inactive,inactive,inactive,–,inactive,inactive
CCOC(=O)C1=C(N)Oc2ccc(Br)cc2C1C(C#N)C(=O)OCC (stereo not drawn),inactive,inactive,–,inactive,inactive,inactive
O=C(CCCCCCC(=O)Nc1ccccc1)NO,inactive,inactive,–,inactive,inactive,inactive
O=C1c2ccccc2-[n+]2ccc3c([nH]c4ccccc43)c21,inactive,–,–,–,–,–
NS(=O)(=O)c1cccc2c1C(=O)c1cccc(O)c1C2=O,inactive,–,–,–,–,–
COCCOc1nc(-c2ccc(Cl)c(Cl)c2)n(-c2ccc(NC(=O)CCl)cc2)n1,inactive,inactive,inactive,–,inactive,inactive
COc1ccc(C2CC(c3ccccc3)=NN2c2ccc(S(N)(=O)=O)cc2)cc1 (stereo not drawn),–,–,inactive,–,inactive,–
O=C(O)c1ccccc1C(=O)Nc1ccc(-c2ccccc2)cc1,inactive,23.9 µM (active),–,23.9 µM (active),inactive,inactive
Cc1ccccc1C(C(=O)NC1CCCCC1)N(C(=O)Cn1ccnc1C)c1cccc(F)c1 (stereo not drawn),inactive,inactive,inactive,–,inactive,inactive
C[C@@H](O)[C@H]1C(=O)N2C(C(=O)O)=C(S[C@@H]3CN[C@H](C(=O)N(C)C)C3)[C@H](C)[C@H]12,inactive,–,–,–,–,–
Cc1ccn(-c2ccc(-c3ncco3)cc2)c(=O)c1-c1ccc2nc(N)ncc2c1,–,inactive,inactive,–,–,–
COc1ccc2cc(-c3nc(-c4ccc(S(C)=O)cc4)[nH]c3-c3ccncc3)ccc2c1 (stereo not drawn),–,inactive,inactive,–,inactive,inactive

# From PubChem BioAssay (NCATS)
